Holding throughout (test): NCI-60 one-dose screen, 48 h (100 = growth as untreated, 0 = no growth, -100 = all killed)
Common to all, as to conditions: 10 µM unless noted

In assay [1] the test system is NCI-H23 lung.
Assay [2] deals with NCI-H226 lung.
Assay [3] relates to NCI-H322M lung.
Assay [4] relates to HOP-62 NSCLC.
Assay [5] concerns NCI-H460 lung.
Assay [6] concerns NCI-H522 lung.
In assay [7] the test system is A549/ATCC NSCLC.
The subject of assay [8] is 786-0 renal.
For assay [9], the system named is COLO 205 colon.
Assay [10] deals with DU-145 prostate.

The panel holds about 83,000 compounds, 20% with a hit somewhere; the sample as a whole holds those more often.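 Assay: single dose, 48 h. Readout: percent growth (0 = no net growth; negative = cell death). Active: <10.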 Unmarked numbers belong to inactive results. The source made the active and inactive calls.

For the compound `NC(=O)N/N=C/c1ccc(Br)o1`, the growth in assay [1] was 97.7%; in assay [2], 98.8%; in assay [3], 101%; in [4], 94.2%; in assay [5] it was 110%; in [6], 89.7%. In addition, the growth in assay [7] is 106%; in assay [8], 105%; in [9], 98.6%; in assay [10], 110%.
In the case of `C=C(C)[C@@H]1C[C@H](O)Cc2cc(Cl)cc(Cl)c2N1`, the growth is 103% in assay [1]; 100% in assay [2]; 100% in assay [3]; 96.6% in assay [4]; 110% in [5]; 92.8% in assay [6]. Moreover, the growth was 94.2% in assay [7], 100% in assay [8], 107% in [9] and 108% in [10].
As for `O=C(/C(=C/c1ccc([N+](=O)[O-])cc1)c1ccccc1)c1ccccc1`, the growth is 67.1% in assay [1]; 56.6% in assay [2]; 74.3% in [3]; 88.9% in [4]; 65.6% in assay [5]; 31.4% in assay [6]. Further, the growth in assay [7] is 48.7%; in assay [8], 65.3%; in assay [9] it was 87.6%; in [10], 23.4%.
Consider `CCOC(=O)C1=NN(c2ccc(Cl)cc2)C2C3N(c4ccc(Cl)cc4)N=C(C(=O)OCC)N3c3ccccc3N12` (stereo not given), for which the growth was 87% in [1]; 107% in assay [2]; 98.5% in assay [3]; 114% in assay [4]; 106% in [5]; 88.7% in [6]. In addition, the growth in assay [7] was 99%; in assay [8] it was 95.6%; in assay [9], 128%; in assay [10] it was 118%.
Regarding `Clc1cccc(Cc2cn3cc(-c4ccccc4)nc3s2)c1`, the growth was 62.6% in [1]; 73% in [2]; 63.5% in [3]; 69.7% in [4]; 16.5% in assay [5]; 45.9% in assay [6]. Also, the growth was 37.5% in assay [7], 68.9% in assay [8], -36.6% (active) in assay [9] and 52.4% in [10].
Consider `N#Cc1cnc2cc(OC[C@H](O)CO)c(NC(=O)CC3CSSC3)cc2c1Nc1ccc(OCc2cccc(F)c2)c(Cl)c1`, for which the growth in [1] was -73.4% (active); in assay [2], -62.3% (active); in [3], -85.4% (active); in assay [4], -60.8% (active); in assay [5], -70.7% (active); in [6] it was -68.3% (active). Also, the growth is -69.3% (active) in [7], -63.2% (active) in [8], -79.4% (active) in [9] and -93.5% (active) in [10].
`O=C(Oc1ccc[nH]c1=O)c1cccc(Cl)c1`: the growth in assay [1] is 95.6%; in assay [2], 109%; in assay [3], 99.9%; in assay [4], 90.5%; in [5] it was 100%; in assay [6], 95.3%. Also, the growth in assay [7] is 101%; in assay [8], 90.7%; in [9], 84.4%; in assay [10], 113%.
For the compound `CCCCSc1cc(C)nc(N)n1`, the growth is 95.9% in assay [1]; 98.6% in [2]; 97.1% in [3]; 91.5% in [4]; 103% in assay [5]; 94.9% in [6]. The growth is 97.8% in assay [7], 95.6% in [8], 112% in assay [9] and 105% in assay [10].
As for `C[C@@H]1CC[C@H]2[C@@H](C)C(O)O[C@@H]3O[C@]4(C)CC[C@@H]1[C@]32OO4` (stereo not given in full), the growth was 15.4% in assay [1]; 69.8% in assay [2]; 68.9% in [3]; 59.4% in assay [4]; 30.6% in assay [5]; -8.88% (active) in assay [6]. For the same compound, the growth is 41.5% in assay [7], 46.1% in assay [8], 6.72% (active) in assay [9] and 75.1% in assay [10].
Consider `c1csc([C@@H]2C[C@@H]3Cc4ccc5ccccc5c4N2O3)c1`, for which the growth was 95.5% in assay [1]; 108% in assay [2]; 91.2% in [3]; 112% in [4]; 109% in assay [5]; 87% in [6]. Moreover, the growth in [7] is 90.8%; in [8], 98.2%; in assay [9] it was 120%; in [10], 113%.
For `O=C1NCN(c2ccccc2)C12CCN(CCCC(c1ccc(F)cc1)c1ccc(F)cc1)CC2`, the growth in assay [1] was 72.9%; in assay [2], 94.1%; in assay [3] it was 60.4%; in assay [4], 82.9%; in assay [5] it was 37.3%; in [6], 61.2%. Further, the growth was 57.8% in [7], 49.2% in assay [8], 27.1% in assay [9] and 76% in [10].
`Cc1nn(-c2ccccc2)c2nc(Cl)c(/C=C/C(=O)c3ccccc3)c(-c3ccccc3)c12`: the growth in assay [1] is 102%; in [2] it was 89.7%; in [3], 105%; in assay [4], 114%; in assay [5] it was 106%; in assay [6] it was 89.9%. Further, the growth in assay [7] was 110%; in [8], 106%; in assay [9], 121%; in assay [10] it was 115%.
In the case of `COC(=O)[C@]12CC[C@@H](C)[C@H](C)[C@@H]1C1=CC[C@@H]3[C@@]4(C)C[C@@H](OC(=O)c5ccco5)[C@H](O)[C@@](C)(CO)[C@@H]4[C@H](O)C[C@@]3(C)[C@]1(C)CC2`, the growth in assay [1] is -84.1% (active); in assay [2], -53.4% (active); in assay [3], -93.8% (active); in [4], -88.3% (active); in [5], -84.7% (active); in [6], -83.3% (active). Further, the growth in [7] was -92.7% (active); in assay [8], -77.8% (active); in assay [9], -93.3% (active); in assay [10] it was -100% (active).
Consider `COc1ccc2c(c1)/C(=C\c1c[nH]c3ccc(F)cc13)C(=O)N2`, for which the growth in assay [1] was 81.4%; in [2], 92.6%; in assay [3] it was 75.9%; in assay [4] it was 88.8%; in [5], 87.7%; in [6], 80%. In addition, the growth in [7] was 70%; in [8] it was 96.5%; in [9] it was 103%; in [10], 84%.

The values are drawn from PubChem BioAssay (NCI).
